Results taken from PubChem BioAssay AID1499 (Sanford-Burnham Center for Chemical Genomics, 2009).
Screen size: about 93,000 compounds; about 65 (0.07%) were called active. This is one part of a sample in which actives are shown more often than they occur.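 Rule for the calls: active = 10 µM primary screen giving 50% or more activity, confirmed by 40% or more on retest at that dose; inactive = the rest.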

biological target: Integrin beta-2 (Homo sapiens) + Integrin alpha-M (Homo sapiens) (UniProt P05107+P11215); experiment: enhancers of CD11b/CD18 adhesion to fibrinogen, primary screen, K562 cells, luminescence (AID 1499); conditions: ATPlite luminescence, at 10 µM, active compounds read high
Sequence (P05107 whole entry, looked up, other chains not shown): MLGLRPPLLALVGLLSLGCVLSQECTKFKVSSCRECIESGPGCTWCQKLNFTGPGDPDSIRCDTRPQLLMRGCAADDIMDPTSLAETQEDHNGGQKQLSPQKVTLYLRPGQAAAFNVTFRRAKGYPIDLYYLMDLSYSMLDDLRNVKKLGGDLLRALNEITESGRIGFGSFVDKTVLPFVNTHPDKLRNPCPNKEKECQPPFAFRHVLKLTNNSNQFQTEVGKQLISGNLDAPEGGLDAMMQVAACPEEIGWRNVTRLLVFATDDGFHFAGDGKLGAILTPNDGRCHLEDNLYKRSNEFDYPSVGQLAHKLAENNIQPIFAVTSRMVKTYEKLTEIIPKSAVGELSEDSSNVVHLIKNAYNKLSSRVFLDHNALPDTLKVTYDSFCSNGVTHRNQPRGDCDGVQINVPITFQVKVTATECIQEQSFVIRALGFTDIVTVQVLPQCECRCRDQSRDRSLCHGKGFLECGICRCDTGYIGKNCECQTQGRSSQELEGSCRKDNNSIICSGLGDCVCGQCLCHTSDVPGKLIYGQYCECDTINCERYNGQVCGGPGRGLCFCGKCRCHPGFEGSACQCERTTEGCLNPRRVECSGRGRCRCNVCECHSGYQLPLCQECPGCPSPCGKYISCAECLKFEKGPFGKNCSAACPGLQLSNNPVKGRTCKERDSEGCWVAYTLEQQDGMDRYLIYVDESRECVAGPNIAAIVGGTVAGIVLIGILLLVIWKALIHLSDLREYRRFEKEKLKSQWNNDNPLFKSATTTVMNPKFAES

activation, inactive:
O=C(NNC(=S)Nc1ccc(Br)cc1Cl)c1ccco1 -7.7%
CC(=O)c1ccc(NC(=O)Nc2ccc([N+](=O)[O-])cc2C)cc1 -2.3%
COc1cc(C(=O)NCc2nnc(SCC(=O)Nc3nc4ccc(C)cc4s3)o2)cc(OC)c1OC 10.4%
Oc1c(Br)cccc1/C=N/Nc1c(F)c(F)c(F)c(F)c1F -10.4%
CCCOC(=O)c1c(NC(=O)c2cnn3c2NC(c2ccccc2)CC3C(F)(F)F)sc2c1CCCC2 (stereo unspecified) 62.7%
CSCC[C@H](NC(=O)OC(C)(C)C)C(=O)N/N=C/c1cc2ccc(C)cc2nc1Cl 1.8%
O=C(Cn1nnc(-c2ccccc2)n1)NCc1ccc2c(c1)OCO2 -1.1%
COc1ccc2oc(-c3cccc(NC(=O)CSc4ccc(Cl)cc4)c3)nc2c1 13.1%
COc1ccccc1OCCC(=O)OCC(=O)NCc1ccccc1 3.3%
COc1cccc(N(C(=O)C2COc3ccccc3O2)C(C(=O)NC2CCCCC2)c2ccc(O)cc2)c1 (stereo unspecified) -0.8%
COc1ccc(NC(=O)CN2C(=O)C(c3ccccc3)=NC23CCCCCC3)cc1OC -1.4%
O=C(Oc1ccc([N+](=O)[O-])cc1)c1ccc(Cl)c(S(=O)(=O)N2CCCCC2)c1 -4.7%
COc1cccc(NC(=O)C(Sc2nc3ccccc3c(=O)n2CC(C)C)c2ccccc2)c1 (stereo unspecified) 1%
CCCN(CCC)c1c([N+](=O)[O-])c(=O)oc2ccccc12 2.9%
CCOCCCNC(=O)C(=O)NCCCOCC -2.3%
COC(=O)c1ccc(OCC(O)CN(CCO)CC(O)Cn2ccc3ccccc32)cc1 (stereo unspecified) 8.9%
O=C(Nc1cc(C(F)(F)F)ccc1Cl)C(=O)N1CCCCC1 10.3%
Cc1cc(C)c(NC(=S)N2CCCC2C(=O)O)c(C)c1 (stereo unspecified) -3.4%
c1ccc(C2=Nc3cccc4cccc(c34)N2)cc1 7%
COc1ccc(/C=C2/C(=O)OCc3cc(OC)c(OC)cc32)c(OC)c1 4%
C/C(=N\NC(=O)CCn1nc(C)cc1C)C(C)(C)C 2.8%
CCN(CC)S(=O)(=O)c1ccc(C)c(NC(=O)COc2ccc(Br)cc2Cl)c1 -2.8%
Cc1ccc(-c2nc(C)sc2CC(=O)OCC(=O)Nc2c(F)cccc2F)cc1 -4%
CCN(c1ccc(NC(=O)COC(=O)CCc2nc3ccccc3n2-c2ccccc2)cc1)C(C)C 5.2%
O=C1N(c2ccc(Cl)cc2)C(c2ccc(Cl)cc2)N2CCCN12 (stereo unspecified) 3.2%
Cc1ccc(-c2csc(NC(=O)c3cccs3)n2)cc1 3.8%
Fc1ccccc1CNC(=S)Nc1ccc(Cl)cc1 -7.2%
CC(C)(C)OC(=O)N/N=C/c1ccc(C(=O)O)cc1 0.2%
N#Cc1c(NC(=O)c2ccc(N3CCOCC3)c([N+](=O)[O-])c2)sc2c1CCCC2 -0.4%
COc1ccc([N+](=O)[O-])cc1NC(=O)c1ccc(N(Cc2ccccc2C)S(C)(=O)=O)cc1 0.6%
O=C(COC(=O)Cn1cnc2ccccc21)Nc1cccc2c1C(=O)c1ccccc1C2=O 7.9%
CCOc1ccc2c(=O)c(-c3ccc4c(c3)OCCCO4)c(C)oc2c1 3%
O=C(Nc1ccccc1F)c1ccccc1-c1ccccc1 0.5%
COc1ccc(CN2C(=O)CC(Cc3ccc(C)cc3)C2=O)cc1OC (stereo unspecified) -1.2%
CN(C)CCCO/N=C(\c1ccccc1)c1ccncc1 3.7%
COC(=O)C1=C(NC(=O)C(C)(C)C)CCS1 1.8%
CC(C)Nc1nnc(SCC(=O)/C=C2\N(C)c3ccccc3C2(C)C)s1 0%
O=C(Nc1nnc(C2COc3ccccc3O2)o1)c1ccc(F)cc1 (stereo unspecified) 3%
Cc1c(C(=O)NCCN2C(=O)S/C(=C\c3cccs3)C2=O)cccc1[N+](=O)[O-] 23%
O=C(CSc1nc2ccccc2[nH]1)Nc1nc(-c2ccccc2)c(-c2ccccc2)o1 -6.7%
Cc1cccc2cc(CN(Cc3cccs3)C(=S)NCc3ccco3)c(=O)[nH]c12 3.8%
CCN(C(=O)COC(=O)c1c(NC(C)=O)sc(C)c1C)C1CCS(=O)(=O)C1 (stereo unspecified) 0.3%
CCOc1ncccc1C(=O)N(C)CC(=O)Nc1ccc(F)cc1 -3.5%
Cc1c(C(=O)Nc2cccc(-c3nnc4n3CCCCC4)c2)oc2ccccc12 0.4%
COc1cc(OC)c(C(=O)OC(C)C(=O)Nc2cc(C(F)(F)F)ccc2Cl)cc1OC (stereo unspecified) 4.1%
Cc1ccc(NC(=O)Nc2ccccc2)c(Br)c1 12.1%
Cc1ccc(-c2nn(-c3ccccc3)cc2C(=O)Nc2cccc(S(=O)(=O)N3CCOCC3)c2)cc1 -0.1%
CC(C)NC(=S)N1CCN(S(C)(=O)=O)CC1 0.6%
O=C(CCCN1C(=O)/C(=C/c2ccco2)SC1=S)Nc1ccccc1 2.1%
CCS(=O)(=O)Nc1cccc(-c2cc(-c3ccccc3)c3cc(C)ccc3n2)c1 -5.6%
CN1CCN(c2ccc(S(=O)(=O)Nc3ccccc3)cc2[N+](=O)[O-])CC1 -2.2%
Cc1cccc(NC(=O)Cn2c(=O)n(Cc3ccccc3)c(=O)c3c(C)c(C)sc32)c1 6.7%
Cc1ccc2nc(SCc3cn4c(C)cc(C)nc4n3)[nH]c2c1 -2.3%
CC(C)[C@H](NC(=O)c1ccc(F)cc1)C(=O)OCC(=O)NC(=O)c1cccn1C 25.8%
Cc1ccc(-c2nnc(SCC(=O)N/N=C/c3cccs3)n2-c2ccc(C)cc2)cc1 9%
CC(C)(C)c1ccc(C(=O)NCc2nnc(SCC(=O)N3CCCc4ccccc43)n2-c2ccccc2)cc1 -4.7%
Cc1ccc(S(=O)(=O)Nc2nc(C)cc(N/N=C/c3ccc(O)cc3)n2)cc1 13.5%
COC(=O)Cc1ccc(NC(=S)NCc2ccccc2)cc1 1.6%
O=C(Nc1ccccc1)/C(=C/c1ccc([N+](=O)[O-])cc1)NC(=O)c1ccccc1 29.4%
CC(=O)Nc1ccc(Nc2c([N+](=O)[O-])cc(S(C)(=O)=O)cc2[N+](=O)[O-])cc1 -0.7%
Cc1ccc(NC(=O)C(=O)NCc2ccc(/C=N/NC(=O)c3c(C)nc4cc(C)ccn34)o2)cc1 100%
COc1ccc(OCC(O)CNC(=O)Nc2ccc(Cl)cc2)cc1 (stereo unspecified) 7.7%
COc1cc2c3c(c1)/C(=C1/SC(=S)NC1=O)C(=O)N3C(C)(C)C=C2C -7.7%
COc1ccc(NC(=O)c2ccc(C#CC(C)(C)O)cc2)cc1 2.8%
Cc1ccccc1NC(=O)CSC1=NCCN1 3.2%
CN(Cc1ccccc1)C(=O)COC(=O)c1ccccc1Nc1ccccc1 -2.4%
CC(=C/c1ccccc1)/C=N/NC(=O)c1cc(C)oc1C -1.7%
CCCN1CNC(=S)N(CCc2ccccc2)C1 5.1%
CCOc1ccc(NC(=O)COc2ccc(C(=O)NC3CCCc4ccccc43)cc2OC)cc1 (stereo unspecified) 37%
O=C(COC(=O)c1ccc(Cl)nc1)NCc1ccc2c(c1)OCO2 4%
Cc1cc(C)cc(C(=O)N2CCN=C2SCc2ccc([N+](=O)[O-])cc2)c1 0.8%
Cc1cc([N+](=O)[O-])ccc1NC(=O)C1CCCO1 (stereo unspecified) 1.8%
COc1ccc2c(CN3CCN(S(=O)(=O)c4cccs4)CC3)cc(=O)oc2c1 1.6%
COCCCNC(=O)Cn1cc(/C=C(\C#N)C(=O)N2CCN(c3ccccc3)CC2)c2ccccc21 0%
N#CC1(NC(=O)COc2ccc3oc4ccccc4c3c2)CCCCC1 10.2%
Cc1ccc(NC(=S)N2CCN(c3ncccn3)CC2)cc1C -7.7%
CCc1nnc(NC(=O)[C@@H](NC(=O)c2cccc(C)c2)C(C)C)s1 -1.2%
CC(NC(=S)Nc1ccccc1)C1COc2ccccc2O1 (stereo unspecified) -1.1%
COc1ccc(C(=O)OCC(=O)NC(=O)CCSc2ccccc2)cc1 0.6%
Cc1cccc(NC(=S)Nc2ccc3cn[nH]c3c2)c1 0.1%
CCCC(=O)Nc1cccc(NC(=S)NC(=O)C(C)Oc2ccc(Cl)cc2Cl)c1 (stereo unspecified) -4.3%
Cc1cc2oc(=O)cc(CN3CCN(S(=O)(=O)c4cccs4)CC3)c2cc1C(C)C -0.5%
CCCn1c(C)cc(/C=C(\C#N)C(=O)OCC(=O)Nc2cc(OC)c(OC)c(OC)c2)c1C 3%
Cc1cc(C)c[n+](-c2nc3ccccc3nc2[N-]S(=O)(=O)c2cccs2)c1 2.1%
C/C(=N/NC(=O)C1COc2ccccc2O1)c1ccco1 (stereo unspecified) 1.2%
CN(C)CCCNC(=S)NCc1ccc(Cl)cc1 2.8%
CC(C)CNC(=O)COC(=O)c1ccccc1OCC(=O)Nc1ccc(Br)cc1 1%
N#C/C(=C/c1cccc([N+](=O)[O-])c1)c1nnc2n1CCCCC2 1.1%
C/C(=N\NS(=O)(=O)c1ccc(Cl)cc1)c1ccc(NC(=O)c2ccco2)cc1 -2.4%
O=C(COC(=O)Cc1ccc(F)cc1)Nc1cc(S(=O)(=O)N2CCOCC2)ccc1N1CCCC1 -2.5%
O=C(COC(=O)CSc1nnc(-c2ccc(Cl)cc2)o1)Nc1cc(Cl)cc(Cl)c1 25.1%
